RGS4 inh – inhibitors of human regulator of G protein signaling 4; P49798; Transcreener GDP fluorescence polarization, RGS4-accelerated GTP hydrolysis; Potency, µM (doses to about 114 µM), most hits filed as inhibitors; 0.039% of 390,000 active; active = well fitted inhibition curve with a large enough effect; inconclusive = small, poorly fitted or top-dose-only effect; inactive = no such curve, though single readings can be large or run the other way; also: nearly all actives have a fitted effect of over 75% in size
Target sequence (P49798 whole entry, looked up): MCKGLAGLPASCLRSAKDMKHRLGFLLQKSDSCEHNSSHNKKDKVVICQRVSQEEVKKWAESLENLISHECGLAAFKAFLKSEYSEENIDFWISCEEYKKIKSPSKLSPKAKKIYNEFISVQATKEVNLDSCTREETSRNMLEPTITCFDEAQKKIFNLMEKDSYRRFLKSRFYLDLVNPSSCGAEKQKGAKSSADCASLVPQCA
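MLSMR compounds (23 nl, pin-transferred) preincubated 10 min at room temperature with a 500nM (2x) first reagent, then RGS4 at 900nM (2x) plus Transcreener GDP mix added; fluorescence polarization (620/688 nm) read before and after 90 min at 30 °C.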
DRD3 antagonist – blocks the human D3 dopamine receptor; D3R cells, DiscoveRx beta-arrestin luminescence, antagonist mode; hits give low values; P35462; max response, negative = inhibition, %; 2.5% of 360,000 active; in the data active = max response below about -50%; inconclusive = no clear call, values can overlap the other calls
Target sequence (P35462 whole entry, looked up): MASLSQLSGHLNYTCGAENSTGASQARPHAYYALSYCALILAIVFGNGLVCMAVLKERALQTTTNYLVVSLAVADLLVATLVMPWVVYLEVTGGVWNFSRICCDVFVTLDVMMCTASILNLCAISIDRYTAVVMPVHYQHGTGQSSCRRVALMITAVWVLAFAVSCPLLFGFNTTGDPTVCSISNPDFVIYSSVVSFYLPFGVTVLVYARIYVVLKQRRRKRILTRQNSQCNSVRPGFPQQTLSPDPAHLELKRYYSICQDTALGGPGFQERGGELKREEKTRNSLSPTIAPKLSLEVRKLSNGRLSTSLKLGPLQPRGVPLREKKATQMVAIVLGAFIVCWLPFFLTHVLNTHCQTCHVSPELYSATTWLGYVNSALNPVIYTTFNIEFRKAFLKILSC
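Cells plated overnight at 1500 cells/well, then exposed to library compounds with dopamine controls for 90 minutes at 37 degrees C. DiscoveRx reagent added for 30–60 minutes at room temperature; luminescence read, quantitative HTS format.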
uPA surface inh – blocks generation of uPA at the cell surface; cell surface uPA generation assay, qHTS; Potency, µM (doses to about 38.3 µM), usual class: inhibitors; 0.31% of 330,000 active; AID 540303; active = well fitted inhibition curve with a large enough effect; inconclusive = small, poorly fitted or top-dose-only effect; inactive = no such curve, though single readings can be large or run the other way; tested in mouse RAW 264.7 cells; also: nearly all actives have a fitted effect of over 55% in size
DRD3 agonist – activates the human D3 dopamine receptor; P35462; D3R DiscoveRx beta-arrestin cells, luminescence, 90 min; max activation, %; 0.58% of 410,000 active; in the data active = max activation above about 30%
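Agonist mode: compounds and dopamine controls were applied to plated cells for 90 min at 37 degrees C after an overnight attachment at 1500 cells/well. Luminescent read-out followed 30 - 60 minutes at room temperature with DiscoveRx detection reagent.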
Large screens that a line does not name were inactive; ! = not active in a repeat. This is a sample that favours compounds with a hit; in the whole collection about 3.1% have one here.

COc1ccc2nc(-c3ccccc3)cc(OC)c2c1	DRD3 agonist 33
CN1CCc2c(sc(/N=C/c3cc(Cl)ccc3O)c2C#N)C1	DRD3 antagonist -50
Cc1cc(NC(=O)C2CCN(S(=O)(=O)c3cccc4nsnc34)CC2)ccc1Br	none (no result: DRD3 antagonist, uPA surface inh)
CCCc1nnc(NC(=O)CCC(=O)N2CCN(CCOc3ccc(C)cc3)CC2)s1	DRD3 agonist 70
Cc1cccc(NC(=O)CSc2nc3c(oc4ccccc43)c(=O)n2Cc2ccco2)c1	none (no result: DRD3 antagonist, uPA surface inh)
C[C@@H](O)[C@H]1C(=O)N2C(C(=O)[O-])=C(SC3Cn4cnc[n+]4C3)[C@H](C)[C@H]12 (some centres not stated)	none (no result: RGS4 inh, DRD3 antagonist, uPA surface inh)
S=C(NN=C1CCCCCC1)Nc1ccc(Cl)cc1	none
OC(c1ccccc1)(c1nc(/C=C/c2ccccc2)cs1)C(F)(F)F (configuration not stated)	none (no result: RGS4 inh, uPA surface inh)
CCCn1cc2c(c1-c1ccc(C)cc1)c(=O)n(C)c(=O)n2C	none
COc1ccc(C2C(Oc3ccccc3C)C(=O)N2Cc2ccc(F)cc2)cc1OC (configuration not stated)	DRD3 antagonist -69
CC(=O)N1CCCc2cc(S(=O)(=O)N3CCN(c4cccc(C(F)(F)F)c4)CC3)ccc21	none (no result: DRD3 antagonist, uPA surface inh)
Cn1cccc1C(=O)Nc1nc(-c2ccccn2)cs1	DRD3 antagonist -56
O=C(CN1C(=O)CSc2ccc(S(=O)(=O)N3CCOCC3)cc21)NCCCN1CCc2ccccc2C1	DRD3 antagonist -62
Cc1cc(C)c(OCCNCc2ccccc2)c(C)c1	none
CCN1CCN(c2nc(-c3ccccc3)c3ccccc3n2)CC1	DRD3 antagonist -82
O=C(O)/C=C/C(=O)N1CCN(c2ccccc2F)CC1	DRD3 antagonist -70
CC(=O)[C@@]1(O)CC[C@H]2[C@@H]3C=C(Cl)C4=CC(=O)[C@@H]5C[C@@H]5[C@]4(C)[C@H]3CC[C@@]21C	none (no result: RGS4 inh, DRD3 antagonist, uPA surface inh)
CCOc1ccc(-c2nc(SC(C(C)=O)C(=O)N(C)C)c3c(=O)n(C)c(=O)n(C)c3n2)cc1 (configuration not stated)	none (no result: DRD3 antagonist, uPA surface inh)
COc1ccc(Nc2nc(N3CCCCC3)nc(N3CCCCC3)n2)c(OC)c1	none (no result: uPA surface inh)
CCOc1ccccc1N1CCN(C(=O)c2cc3ccccc3cc2OC)CC1	uPA surface inh 3.5µM
C=CCc1ccc(OCCCNC2CCCC2)c(OC)c1	none
CN(C)CC/C=C1/c2cc(F)ccc2CSc2ccc(F)cc21	DRD3 antagonist inconclusive
COc1ccc(C(C)NC(=O)C2CCN(CCOc3ccc(Cl)cc3Cl)CC2)cc1OC (configuration not stated)	DRD3 antagonist -92 (no result: RGS4 inh, uPA surface inh)
Cn1cc(CNCc2ccccc2OCC(O)CN2CCc3ccccc3C2)cn1 (configuration not stated)	DRD3 antagonist -71
CC(C)(C)NC(=O)C(c1cccs1)N(C(=O)C(=O)NC1CCCC1)c1ccccc1F (configuration not stated)	DRD3 antagonist -65 (no result: uPA surface inh)
CCOC(=O)CSc1nc(-c2ccc(F)cc2)cc(C(F)(F)F)c1C#N	none (no result: DRD3 antagonist, uPA surface inh)
COC(=O)COc1ccc2occ(C(C)=O)c2c1	DRD3 antagonist -105.4
COC(=O)[C@H]1[C@H]2C[C@@H]3c4[nH]c5cc(OC)ccc5c4CCN3C[C@H]2C[C@H](OC)[C@@H]1OC	none (no result: RGS4 inh, DRD3 antagonist, uPA surface inh)
O=c1[nH]cnc2c([N+](=O)[O-])cccc12	DRD3 antagonist -79.8
Cc1ccc(NC(=O)N2CCc3c(sc4c3CCCC4)C2c2ccccc2)cc1F (configuration not stated)	none (no result: DRD3 antagonist, uPA surface inh)
N=C(N)n1cccn1	none (no result: RGS4 inh, DRD3 antagonist, uPA surface inh)
Clc1ccc(CCNc2ncnc3c2c(-c2ccccc2)cn3-c2ccccc2)cc1	none (no result: DRD3 antagonist, uPA surface inh)
c1ccc(SCCOCCN2CCc3ccccc3C2)cc1	DRD3 antagonist -78.2
CC(NC(=O)C(C)N1CCN(Cc2ccccc2)CC1)c1ccccc1 (configuration not stated)	none
O=P(O)(O)OC(Cn1cncn1)(Cn1cncn1)c1ccc(F)cc1F	none (no result: RGS4 inh, DRD3 antagonist, uPA surface inh)
O=C(CN1CCOCC1)N1c2ccccc2Sc2ccccc21	none
CN(C)S(=O)(=O)c1ccc(Cl)c(C(=O)NC2CCN(Cc3ccccc3)C2)c1 (configuration not stated)	DRD3 antagonist -59
COc1ccc(NS(=O)(=O)c2ccc3c(c2)CC(C)N3C(C)=O)c(OC)c1 (configuration not stated)	none (no result: DRD3 antagonist, uPA surface inh)
O=S(=O)(N/N=C\c1ccc(-c2ccccc2Cl)o1)c1ccccc1	DRD3 antagonist -52
COc1ccc(/C=C/c2ccccc2)cc1C1C2C=CCCC2(C)C(=O)N1Cc1ccccc1 (configuration not stated)	none (no result: DRD3 antagonist, uPA surface inh, DRD3 agonist)
O=[N+]([O-])c1cc2c(cc1/C=N/n1c(-c3ccccn3)n[nH]c1=S)OCO2	DRD3 antagonist -50
CCn1c(CNc2nc3ccccc3n2C(C)C)nc2ccccc21	DRD3 antagonist -59
CCN(CC)CCC=C(c1cccs1)c1cccs1	DRD3 antagonist -54
COc1ccccc1-c1nnc(SCCOc2ccccc2C)o1	none (no result: DRD3 antagonist, uPA surface inh)
Fc1ccc(-c2cn3ccccc3n2)cc1	uPA surface inh 10µM
COC(=O)CN1C(=O)CSc2ccc(S(=O)(=O)Nc3cccc(Br)c3)cc21	none (no result: DRD3 antagonist, uPA surface inh)
CO[C@@]1(NC(=O)CSC[C@@H](N)C(=O)O)C(=O)N2C(C(=O)O)=C(CSc3nnnn3C)CS[C@@H]21	none (no result: RGS4 inh, DRD3 antagonist, uPA surface inh)
O=C(/C=C/c1cccc(O)c1)c1ccc(N2CCOCC2)cc1	uPA surface inh 10µM
Cc1ccc(C(c2nnnn2CCC(C)C)N2CCN(C)CC2)cc1 (configuration not stated)	DRD3 antagonist -67
COc1ccc(C(=O)c2c(-c3cccc(C)c3)oc3ccc(N4CCOCC4)cc23)cn1	uPA surface inh inconclusive, DRD3 agonist 36
CC(C)C[C@H](NC(=O)[C@@H](Cc1c[nH]c2ccccc12)NC(=O)[C@H](Cc1ccc(O)cc1)NC(=O)[C@H](CO)NC(=O)[C@H](Cc1c[nH]c2ccccc12)NC(=O)[C@H](Cc1cnc[nH]1)NC(=O)[C@@H]1CCC(=O)N1)C(=O)N[C@@H](CCCN=C(N)N)C(=O)N1CCC[C@@H]1C(=O)NCC(N)=O	none (no result: RGS4 inh, DRD3 antagonist, uPA surface inh)
COc1ccc(C2C(C(=O)NCCN(C)C)c3cc(OC)c(OC)cc3C(=O)N2C)cc1OC (configuration not stated)	none
COc1cc(NS(=O)(=O)c2ccc(NC(=S)NC(=O)CC(C)C)cc2)nc(OC)n1	DRD3 antagonist -85
OCC1(Cc2ccc(Cl)cc2)CCN(CCCc2ccccc2)CC1	DRD3 antagonist -65
Cc1cccc(NC(=O)CN(C)S(=O)(=O)c2ccc3c(c2)CCC(=O)N3)c1C	none (no result: DRD3 antagonist, uPA surface inh)
Cc1n[nH]c(=S)n(NC(=O)CC(=O)Nn2c(=S)[nH]nc(C)c2=O)c1=O	DRD3 antagonist -86
Cc1nnc(SCC(=O)NC2CCCCC2)n1N	none
C=CCc1cccc(Cl)c1OCCCNC1CCCC1	DRD3 antagonist -89
COc1cc(CNC(=O)c2cc(-c3ccccc3)n[nH]2)cc(OC)c1OC	none (no result: DRD3 antagonist, uPA surface inh)
CCCCNC(=O)CSc1nc2n[nH]c(C)c2c(=N)n1-c1ccccc1CC	none (no result: DRD3 antagonist, uPA surface inh)
C=CCN1CCN(C(c2ccccc2)c2nnnn2CCC(C)C)CC1 (configuration not stated)	DRD3 antagonist -82
CN(CCOc1ccccc1)CC(O)COc1ccccc1 (configuration not stated)	DRD3 antagonist -74
CC(C)(C)OC(=O)NCCc1nnc(S(=O)(=O)Cc2ccc(Cl)cc2Cl)o1	DRD3 antagonist -71
COc1ccc(C2=NN(C(=O)CCC(=O)O)C(c3ccc(OC)c(OC)c3)C2)cc1 (configuration not stated)	DRD3 antagonist -50
O=C1C2CCCCN2C(=O)N1CCCCN1CCN(c2ccc(F)cc2)CC1 (configuration not stated)	DRD3 antagonist -92.0
